Screening data as filed in PubChem BioAssay.
Sampled rows, rich in hits. Any-hit rate of the full collection: about 1.5%.
Sa RN4220 lethal – kills Staphylococcus aureus RN4220; S. aureus RN4220 growth, OD600, 16 h; actives 0.33% (n = 330,000); inhibition, % (concentration not given with the values); in the data active = inhibition above about 85%;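 also: plate controls were untreated cells for no effect and reference antibiotic for full effect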
DUSP3 inh – inhibitors of human VHR1 phosphatase (DUSP3) | inhibition, % at 13.3 µM | recombinant VHR phosphatase, pNPP absorbance | actives 0.52% (n = 290,000) | P51452 | AID 1654; in the data active = inhibition above about 50%
Target sequence (P51452 whole entry, looked up): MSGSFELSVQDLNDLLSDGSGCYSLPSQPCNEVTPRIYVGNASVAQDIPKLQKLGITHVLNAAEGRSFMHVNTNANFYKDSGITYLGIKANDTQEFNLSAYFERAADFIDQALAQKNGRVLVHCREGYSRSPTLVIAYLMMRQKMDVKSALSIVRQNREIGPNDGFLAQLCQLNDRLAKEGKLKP
CCHF vOTU inh – CCHFV vOTU protease inhibition; inhibition, % at 11.5 µM; actives 0.55% (n = 370,000); Pep-AMC fluorescence; in the data active = inhibition above about 30%; also: 0% = vehicle wells with enzyme and 100% = no enzyme wells
ugtP null kill – growth inhibition of S. aureus ugtP deletion strain; AID 1259309; S. aureus RN4220 ugtP deletion, OD600 growth, 16 h; actives 0.54% (n = 330,000); growth inhibition, % (test concentration not listed); in the data active = growth inhibition above about 68%;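 also: plate controls were untreated wells for no effect and antibiotic for full effect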
SSB-PriA inh – inhibitors of Klebsiella pneumoniae PriA binding to SSB C-terminal tail. actives 0.6% (n = 430,000). AlphaScreen SSBct-PriA binding, biotinylated peptide. AID 1272365. inhibition, % at 33 µM; in the data active = inhibition mostly above about 37%, no sharp cut-off; inactive = mostly below about 20%;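 also: plate controls were negative control peptide for no effect and reference peptide for full effect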
The depositor's hits bear a star; ! = a repeat was not active.

What do the screens show for `C=CCN1CCN(C(=O)CSc2ccccc2)CC1`?
Sa RN4220 lethal: 2; DUSP3 inh: 57*; CCHF vOTU inh: -6; ugtP null kill: 5; SSB-PriA inh: -9

Results for O=C(CSc1nnc2scc(-c3ccc(Cl)cc3)n12)NCC1CCCO1 (stereo not given) ?
SSB-PriA inh: -13

How did CN(C)CCCN(C(=O)c1ccc(S(=O)(=O)N(C)Cc2ccccc2)cc1)c1nc2cc3c(cc2s1)OCO3 do in these assays?
Sa RN4220 lethal: -3; DUSP3 inh: 21; CCHF vOTU inh: 5; ugtP null kill: 1; SSB-PriA inh: 40*!

What do the screens show for `CC1(c2cccc(N)c2)NC(=O)NC1=O` (stereo not given)?
SSB-PriA inh: -9

Results for O=C(OCC(=O)N1CCOCC1)c1ccc(F)cc1Cl ?
Sa RN4220 lethal: 5; DUSP3 inh: 11; CCHF vOTU inh: 15; ugtP null kill: 3; SSB-PriA inh: -5

How did COc1ccc(N=Nc2c(C)[nH]c3ccccc23)cc1 do in these assays?
Sa RN4220 lethal: -2; CCHF vOTU inh: 0; ugtP null kill: 82*; SSB-PriA inh: 21

What do the screens show for `COc1ccc(C(=O)NCCNC(=O)c2cnccn2)cc1OC`?
Sa RN4220 lethal: 2; DUSP3 inh: 52*; CCHF vOTU inh: 9; ugtP null kill: 1; SSB-PriA inh: -15

How did COc1ccc(Nc2cc(C)nc(Nc3ccc(NS(=O)(=O)c4cc(C(C)(C)C)ccc4OC)cc3)n2)cc1 do in these assays?
SSB-PriA inh: 43*

How did Cc1cc(C)c(C(=O)N2CCCC(Nc3ccc(C)c(C)c3)C2)o1 (stereo not given) do in these assays?
Sa RN4220 lethal: 5; DUSP3 inh: 53*; CCHF vOTU inh: 11; ugtP null kill: 7; SSB-PriA inh: 17

Results for Cc1nn(C)cc1C=NCCOCc1ccccc1 ?
Sa RN4220 lethal: 3; DUSP3 inh: 52*; CCHF vOTU inh: -4; ugtP null kill: -1; SSB-PriA inh: 2

What do the screens show for `COc1ccc(NC(=O)Cc2csc(Nc3cccc(Cl)c3)n2)cc1OC`?
SSB-PriA inh: 13

What do the screens show for `C[C@]12CCC3c4ccc(O)cc4CCC3C1CC(O)C2O` (stereo not given in full)?
Sa RN4220 lethal: 6; ugtP null kill: -4

What do the screens show for `Cc1cc(-c2ccccc2)n(-c2cc(NN=Cc3ccccc3O)ncn2)n1`?
Sa RN4220 lethal: 79; ugtP null kill: 101*; SSB-PriA inh: -8

What do the screens show for `CC1=NCCN1S(=O)(=O)c1cc([N+](=O)[O-])ccc1Cl`?
Sa RN4220 lethal: 7; DUSP3 inh: 1; CCHF vOTU inh: -3; ugtP null kill: 2; SSB-PriA inh: 35*!

Results for CCOc1ccc(S(=O)(=O)Nc2ccc3c(c2)CN(C(=O)C2CC2)CC3)cc1 ?
SSB-PriA inh: -17

What do the screens show for `Nc1ccccc1-c1n[nH]c(-c2ccccn2)n1`?
SSB-PriA inh: 107*

Results for COc1ccnc(CSC(N)=Nc2ccccc2OC)c1 ?
Sa RN4220 lethal: 7; DUSP3 inh: 8; CCHF vOTU inh: 5; ugtP null kill: 6; SSB-PriA inh: 40*

What do the screens show for `COc1cccc(C(=O)N(CCCn2ccnc2)c2nc3ccc(C)cc3s2)c1OC`?
SSB-PriA inh: 41

What do the screens show for `CN1CCN(CCCCC(=O)c2ccccc2)CC1`?
Sa RN4220 lethal: 4; DUSP3 inh: 20; CCHF vOTU inh: 0; ugtP null kill: 3; SSB-PriA inh: 0

How did COc1cc(C=NNC(=O)CC#N)ccc1OC/C=C/c1ccccc1 do in these assays?
Sa RN4220 lethal: -1; ugtP null kill: 7; SSB-PriA inh: 68*

How did O=C(N1CCC(Oc2ncccc2Br)CC1)C1(c2ccccc2)CCOCC1 do in these assays?
SSB-PriA inh: -27

Results for COc1ccc(-c2csc3ncnc(N4CCN(CCO)CC4)c23)cc1 ?
Sa RN4220 lethal: 0; DUSP3 inh: 57*; CCHF vOTU inh: -8; ugtP null kill: 11; SSB-PriA inh: 1

What do the screens show for `COc1ccc(C2=NN(C(=O)CSC3=NN4CCCC(=O)N=C4S3)C(c3cccc(OC)c3OC)C2)cc1` (stereo not given)?
Sa RN4220 lethal: 3; DUSP3 inh: 6; CCHF vOTU inh: 9; ugtP null kill: -7; SSB-PriA inh: -1

What do the screens show for `Cc1ccc(NC(=O)C(=O)NCc2ccsc2)cc1`?
SSB-PriA inh: 10

How did O=C(CSC1=NS(=O)(=O)c2cc(F)ccc2N1)N1CCc2ccccc21 do in these assays?
SSB-PriA inh: -6

Results for CCc1ccc2[nH]c(=O)c(CN(Cc3ccco3)C(=S)NCC3CCCO3)cc2c1 (stereo not given) ?
Sa RN4220 lethal: 3; DUSP3 inh: 24; CCHF vOTU inh: 5; ugtP null kill: -4; SSB-PriA inh: -3

How did N#Cc1nc(-c2ccccc2Cl)oc1N1CCCCC1 do in these assays?
Sa RN4220 lethal: 0; DUSP3 inh: -28; CCHF vOTU inh: 5; ugtP null kill: -5; SSB-PriA inh: 48*

How did C=C1Nc2ccccc2N(CC(=O)Nc2nc(-c3ccccn3)cs2)C1=O do in these assays?
SSB-PriA inh: 57

Results for CC1CCc2c(sc3c2C(=O)NC(c2ccccn2)N3)C1 (stereo not given) ?
SSB-PriA inh: 67*

How did COc1ccc(-n2c(Cc3cccn3C)nnc2SCC(=O)Nc2cc(C)on2)cc1 do in these assays?
SSB-PriA inh: 24

What do the screens show for `COc1cc(OC)c(NC(=O)C(=O)CC(=O)c2ccc(C)cc2C)cc1Cl`?
Sa RN4220 lethal: 85*; DUSP3 inh: 18; CCHF vOTU inh: 6; ugtP null kill: 69; SSB-PriA inh: 5

How did COc1ccc(Nc2ccc(C(F)(F)F)cc2[N+](=O)[O-])cn1 do in these assays?
Sa RN4220 lethal: 1; DUSP3 inh: -6; CCHF vOTU inh: 2; ugtP null kill: 7; SSB-PriA inh: 46*

Results for COc1ccc(Br)cc1CNc1ccc2[nH]c(=O)[nH]c2c1 ?
Sa RN4220 lethal: -2; DUSP3 inh: 23; CCHF vOTU inh: 5; ugtP null kill: -10; SSB-PriA inh: 39*

What do the screens show for `CCCCNC(=O)C(CC)(ONc1ccccc1C(F)(F)F)c1cccc2ccccc12` (stereo not given)?
SSB-PriA inh: -13

What do the screens show for `CC(=NNc1nc2ccccc2o1)c1cc2ccccc2cn1`?
CCHF vOTU inh: 6; SSB-PriA inh: 41*

What do the screens show for `CCOC(=O)c1c(NS(=O)(=O)c2ccc(Br)cc2)sc2c1CCC2`?
Sa RN4220 lethal: 112*; CCHF vOTU inh: 22; ugtP null kill: 98*; SSB-PriA inh: 1

What do the screens show for `Cc1ccc2[nH]c3nc(NN)nnc3c2c1`?
Sa RN4220 lethal: 0; DUSP3 inh: -1; CCHF vOTU inh: 11; ugtP null kill: 2; SSB-PriA inh: 90*

What do the screens show for `Cc1ccsc1C(=O)Nc1nnc(-c2ccco2)o1`?
Sa RN4220 lethal: 18; DUSP3 inh: 17; CCHF vOTU inh: 3; ugtP null kill: 5; SSB-PriA inh: 50*
